A selection: hits, their analogues and other compounds. The true share with any hit is near 5.3%.
FMDV antiviral = blocks foot and mouth disease virus; 1.2% of 410,000 active; FMDV antiviral cell-based qHTS; Potency, µM (highest dose often 57.9 µM), for inactives: at the highest dose activity change, negative = inhibition, actives largely listed as inhibitors; calls by dose curve; tested in HEK293T cells; note: read-out not given here; nearly all actives have a fitted effect of over 45% in size
Lassa entry inh = blocks Lassa virus binding to or entry into cells; Lassa virus pseudotype entry inhibition, cell reporter; Potency, µM (highest dose often 37.9 µM), for the others: at the highest dose activity change, negative = inhibition, usual class: inhibitors; 1.2% of 300,000 active; AID 540256; calls by dose curve; tested in HEK293 cells; note: nearly all actives have a fitted effect of over 50% in size
Vaccinia mCherry = vaccinia inhibition (mCherry reporter); 0.63% of 310,000 active; Potency, µM (titrated, usually from 36.5 µM), for inactives: top-dose activity change, negative = inhibition, actives largely listed as inhibitors; Vaccinia virus mCherry reporter infection, fluorescence; calls by dose curve; tested in A549 cells; note: nearly all actives have a fitted effect of over 35% in size
VACV Venus inh = inhibitors of vaccinia virus (Venus reporter); Vaccinia virus Venus reporter expression, fluorescence; Potency, µM (highest dose often 36.5 µM), for inactives: top-dose activity change, negative = inhibition, most hits filed as inhibitors; 0.46% of 330,000 active; calls by dose curve; tested in A549 cells; note: nearly all actives have a fitted effect of over 30% in size
Marburg entry inh = inhibitors of Marburg virus binding or cell entry. Marburg virus pseudotyped entry inhibition, cell reporter. Potency, µM (series often up to 37.8 µM), for the others: at the top dose activity change, negative = inhibition, most hits filed as inhibitors. 1.8% of 300,000 active. AID 540276; calls by dose curve; tested in HEK293 cells
HCV inhibitor = HCV inhibition; Huh7.5.1 HCVcc-Cre infection, luciferase reporter, 44 h; Potency, µM (doses to about 41.8 µM), inactives show at the top dose activity change, negative = inhibition, usual class: inhibitors; 3.4% of 340,000 active; active = well fitted inhibition curve with a large enough effect; inconclusive = small, poorly fitted or top-dose-only effect, or another doubt; inactive = no such curve, though single readings can be large or run the other way
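Seed cells (1,000/well) for 4 h; treat with compound and infect with HCVcc-Cre, moi about 0.5. Incubate 44 h, then detect luciferase activity.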
* hit, by the source's call; [ ] = dose if it differs, or a comment. % is set by controls: 0 for no effect and ±100 for the full control effect; potency is the fitted concentration of half-maximal effect.

For COc1cccc(CC(=O)Nc2c(C(=O)N3CCN(c4ccccc4F)CC3)oc3ccccc23)c1 the results were FMDV antiviral 43.4%, Lassa entry inh -13.1%[46.1 µM], Vaccinia mCherry -29.2%, VACV Venus inh -15.6% and Marburg entry inh 3.3%[46.1 µM].
COc1ccc(C(=O)Nc2ccc(S(=O)(=O)N3CCCCC3C)cc2)c(OC)c1OC (configuration not stated) was read as Lassa entry inh inconclusive, Vaccinia mCherry -13.6%, VACV Venus inh -29.5%, Marburg entry inh inconclusive and HCV inhibitor 11.2µM*.
`Nc1ccc2c(c1)N1CCN=C1S2` gave FMDV antiviral 1.8%, Lassa entry inh -5.2%, Marburg entry inh 5.0% and HCV inhibitor 4.1%.
`O=C(c1cccc(S(=O)(=O)N2CCOCC2)c1)N1CCN(C/C=C/c2ccccc2)CC1` gave FMDV antiviral -21.3%, Lassa entry inh 6.1%, Vaccinia mCherry inactive, VACV Venus inh -8.2%, Marburg entry inh 23.7% and HCV inhibitor -19.9%.
For COc1ccccc1CC(=O)Nc1ccccc1O the results were FMDV antiviral 8.1%, Lassa entry inh -2.0%, Marburg entry inh 26.8% and HCV inhibitor 22.0%.
`C#CCOCCOCCOCCNc1nc(N2CCN(C(=O)CCCCCCCCCCNC(=O)[C@H]([C@@H](C)CC)n3cc(CCCCCN)nn3)CC2)nc(N2CCN(C(=O)CCCCCCCCCCNC(=O)[C@@H]([C@H](C)O)n3cc(C)nn3)CC2)n1` gave FMDV antiviral inconclusive, Vaccinia mCherry inconclusive, VACV Venus inh 11.2µM* and HCV inhibitor 15.7%.
For CCn1nc(C)c(NC(=O)c2cnn3c(C(F)F)cc(-c4ccccc4)nc23)c1C the results were FMDV antiviral inconclusive, Lassa entry inh inconclusive, Vaccinia mCherry inactive, VACV Venus inh -15.5%, Marburg entry inh inconclusive and HCV inhibitor 14.1µM*.
C/C(=N\Nc1cc(C)nc(NCc2ccccc2)n1)c1cccc([N+](=O)[O-])c1 was read as FMDV antiviral 0.0% and HCV inhibitor 2µM*.
Cc1ccc(-c2nc(CNC(=O)NC3CCCCC3)c(C)o2)cc1 was read as FMDV antiviral 0.1%, Lassa entry inh inconclusive, Vaccinia mCherry -13.0% and VACV Venus inh 4.0%.
CCNC(=S)Nc1cc2oc3ccccc3c2cc1OC was read as FMDV antiviral 1.7%, Lassa entry inh -20.0%[46.1 µM], Vaccinia mCherry inconclusive, VACV Venus inh inconclusive, Marburg entry inh -17.3%[46.1 µM] and HCV inhibitor 22.4µM*.
Screening Cn1cc(/C=C/c2ccnc3ccccc23)c2ccccc21 returned Vaccinia mCherry inconclusive and VACV Venus inh 72.2%.
Screening COc1ccc(OC)c(CCNC(=O)Cn2nc(C)c3c(C)n(-c4ccc(C)cc4)nc3c2=O)c1 returned FMDV antiviral inconclusive, Lassa entry inh inconclusive, Vaccinia mCherry -29.7%, VACV Venus inh inconclusive, Marburg entry inh inconclusive and HCV inhibitor 1.12µM*.
`c1ccc(Nc2ncnc3sc4c(c23)CCC4)cc1` gave Lassa entry inh 22.4%, Vaccinia mCherry -20.5%, VACV Venus inh -14.6%, Marburg entry inh -4.4% and HCV inhibitor inconclusive.
`Cc1ccc(NC(=O)CN2c3cccc4cccc(c34)S2(=O)=O)cc1S(=O)(=O)N1CCOCC1` gave FMDV antiviral -18.7%, Lassa entry inh 13.6%, Vaccinia mCherry -8.8%, VACV Venus inh inconclusive, Marburg entry inh inconclusive and HCV inhibitor 11.2µM*.
`COc1cccc(C(=O)NC(=S)Nc2ccc(N3CCCC3)cc2)c1` gave FMDV antiviral inconclusive, Lassa entry inh inconclusive, VACV Venus inh -10.8%, Marburg entry inh -4.8% and HCV inhibitor inconclusive.
For c1cc2c(cc1C1=NNC(=NC3CC3)SC1)OCCO2 the results were FMDV antiviral inconclusive, Lassa entry inh 0.291µM*, Marburg entry inh 0.326µM* and HCV inhibitor -16.4%.
For CCC1(CC)C(=O)C2=C3C1[C@H](C(=O)OC)C=C(C(=O)OC)C[C@H]3[C@H]1C(=O)N(CC(=O)OC)C(=O)[C@H]1[C@H]2C (some centres not stated) the results were FMDV antiviral -1.9%, Vaccinia mCherry inactive, VACV Venus inh -11.0% and HCV inhibitor 27.8%.
`O=c1c(Cl)c(NCCCO)cnn1-c1nc2ccccc2[nH]1` gave FMDV antiviral 9.8%, Lassa entry inh inconclusive, Vaccinia mCherry -12.1%, VACV Venus inh 9.1%, Marburg entry inh inconclusive and HCV inhibitor 10µM*.
Screening Cc1ccccc1C(=O)n1nc(-c2ccco2)nc1NCc1ccc(Cl)cc1 returned FMDV antiviral 18.4%, Lassa entry inh inconclusive, Vaccinia mCherry -12.9%, VACV Venus inh -5.9% and Marburg entry inh 5.1%[46.1 µM].
